Screening data: PubChem, National Center for Advancing Translational Sciences (NCATS)
TRPV1 PAM: potentiators of human vanilloid receptor 1 (TRPV1); TRPV1-expressing cells, Fluo-8 calcium influx, capsaicin EC20 potentiation; AID 540277; potentiation, % at 8.33 µM; 0.02% of 320,000 active; in the data active = potentiation above about 80%; inconclusive = between about 30% and that limit; also: 0% is about no effect
Target sequence (Q8NER1 whole entry, looked up): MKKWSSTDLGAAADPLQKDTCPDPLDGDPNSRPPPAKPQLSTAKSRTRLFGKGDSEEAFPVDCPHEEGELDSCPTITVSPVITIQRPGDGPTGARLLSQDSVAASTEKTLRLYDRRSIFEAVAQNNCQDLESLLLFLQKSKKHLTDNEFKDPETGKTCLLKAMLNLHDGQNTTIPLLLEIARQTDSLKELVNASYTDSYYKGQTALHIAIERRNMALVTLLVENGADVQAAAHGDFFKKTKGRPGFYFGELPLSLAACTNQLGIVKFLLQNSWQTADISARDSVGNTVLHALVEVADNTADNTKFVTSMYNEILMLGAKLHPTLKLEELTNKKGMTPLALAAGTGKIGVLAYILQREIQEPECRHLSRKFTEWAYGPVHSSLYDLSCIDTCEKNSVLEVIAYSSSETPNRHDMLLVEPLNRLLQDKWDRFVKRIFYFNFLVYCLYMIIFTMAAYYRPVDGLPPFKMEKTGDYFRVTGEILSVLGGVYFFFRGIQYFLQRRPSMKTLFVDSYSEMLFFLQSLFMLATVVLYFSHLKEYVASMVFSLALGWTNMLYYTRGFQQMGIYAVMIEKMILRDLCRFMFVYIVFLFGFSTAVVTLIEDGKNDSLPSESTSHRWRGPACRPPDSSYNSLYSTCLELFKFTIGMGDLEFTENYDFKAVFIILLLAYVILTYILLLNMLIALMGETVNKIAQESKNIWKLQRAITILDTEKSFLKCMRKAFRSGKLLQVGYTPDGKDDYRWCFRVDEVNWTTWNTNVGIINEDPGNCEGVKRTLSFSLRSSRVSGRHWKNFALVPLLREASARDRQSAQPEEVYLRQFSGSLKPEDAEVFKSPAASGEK
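TRPV1-expressing cells were cultured overnight at 35.5C and loaded with Fluo-8 calcium dye for 40 to 90 min at room temperature. After a 10 s baseline, compound was added and calcium influx was read kinetically for 3 min (ex 480/em 520 nm).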
p53 reactivation: restores transcriptional activity of mutant p53 | H1299 p53-A138V BP100-luciferase reporter, luminescence, 24 h | Potency, µM (top dose mostly 92.2 µM), inactives show at the highest dose activity change, positive = activation, actives largely listed as activators | 0.063% of 320,000 active | AID 504706; active = well fitted activation curve with a large enough effect; inconclusive = small, poorly fitted or top-dose-only effect; inactive = no such curve, though single readings can be large or run the other way; also: potency is read from the fitted curve at half-maximal effect; % of control where 0% means no effect; nearly all actives have a fitted effect of over 45% in size
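H1299 (p53-null), stable ts p53-A138V + BP100-Luc; 1000 cells/well, Opti-MEM/10% FBS; cpd 4 pt, 1:5; 24 h, 37 deg C, 5% CO2; detection reagent 10 min RT; luminescence.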
ClpP mod: qHTS Assay for Activators of ClpP. ATP-dependent Clp protease proteolytic subunit (Bacillus subtilis (strain 168)), P80244. purified B. subtilis ClpP, FRET peptide cleavage, 20 min. Potency, µM (doses to about 57.5 µM), for inactives: at the highest dose activity change, negative = active. 1.9% of 340,000 active. AID 651965, 2013; active = well fitted falling curve with a large enough effect; inconclusive = small, poorly fitted or top-dose-only effect; inactive = no such curve, though single readings can be large or run the other way; also: potency is read from the fitted curve at half-maximal effect; the source files actives as falling curves though it sought activators and does not explain the sign; nearly all actives have a fitted effect of over 65% in size
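Purified B. subtilis ClpP, 10 microg/mL final in Tris/HCl pH8 with KCl, BSA, glycerol and Tween-20, cleaved an Abz/nitrotyrosine-quenched decapeptide. Fluorescence (ex 320, em 430) was read at 0 and 20 min at room temperature. Delta was normalized to 5.8 microM ADEP and DMSO/no-enzyme controls.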
TRPV1 agonist: activates the human vanilloid receptor TRPV1; Q8NER1; AID 540275; activation, % at 8.33 µM; TRPV1-expressing cells, Fluo-8 calcium influx, agonist mode; 0.19% of 320,000 active; in the data active = activation above about 80%; inconclusive = between about 30% and that limit; also: 0% is about no effect
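Cells expressing TRPV1 were dye-loaded with Fluo-8 and read kinetically: 10 s baseline, 3 min after compound (agonist portion), then 2 min after EC20 capsaicin (allosteric enhancer portion). Calcium-bound dye fluorescence at 480/520 nm.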
KCNH2 WT inh: inhibitors of human wildtype KCNH2 potassium channel; activity change, % at 1.84 µM; 0.37% of 340,000 active; Q12809; U2OS, BacMam KCNH2, thallium flux FluxOr; active compounds read low; AID 720551;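 active = maximum activity change below -70%; inconclusive = maximum activity change between -70% and -50%; inactive = maximum activity change above -50%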; also: % is scaled to controls: 0 for no effect and ±100 for the full control effect
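U2OS cells transduced with wild-type KCNH2 virus are loaded with FluxOr dye for 45 min, and thallium flux is measured in kinetic reads before and after stimulation buffer. Rate constants are normalized to DMSO controls.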
KCNH2 3.1 block: blocks the human KCNH2 3.1 channel isoform; U2OS KCNH2 3.1, thallium flux FluxOr; active compounds read low; activity change, % (tested at about 1.8 µM); 0.95% of 340,000 active; AID 720553;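 active = maximum activity change below -70%; inconclusive = maximum activity change from -70% to -50%; inactive = maximum activity change above -50%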;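 also: thallium influx rate constant from kinetic fluorescence after stimulation buffer; % is scaled to controls: 0 for no effect and ±100 for the full control effect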
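Channel expression came from 3.1 mutant virus (1.77 x 10^8 /mL) applied to suspended U2OS cells for 4 h. Flux was tracked with FluxOr dye plus Red40 quencher, and kinetic rate constants normalized to controls.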
Starred values were filed as active, the others as inactive; ? = inconclusive; . = not tested or not shown. This is a sample that favours compounds with a hit; in the whole collection about 2.6% have one here.

SMILES | TRPV1 PAM | p53 reactivation | ClpP mod | TRPV1 agonist | KCNH2 WT inh | KCNH2 3.1 block
Cc1ccc2oc(-c3ccc(Cl)c(NC(=O)c4ccc(OC(C)C)cc4)c3)nc2c1 | . | . | -5.4% | . | . | .
O=C(Nc1ccc2oc(-c3cccnc3)nc2c1)c1ccc(-c2ccccc2)o1 | . | . | 4.2% | . | . | .
O=S1(=O)CC(N2CC=CC2)CN1Cc1cn(Cc2cccc(C(F)(F)F)c2)nn1 (configuration not stated) | . | . | -3.4% | . | . | .
O=C(Nc1ccccc1-c1nnc(SCc2ccccc2Cl)o1)c1ccccc1 | 10.2 | -3.9% | 20µM* | 1.3 | 10.2 | 10.1
O=C(Oc1ccc(=O)[nH]n1)c1ccccc1 | . | . | 0.7% | . | -5.2 | 4.9
COc1ccc(C2Nc3ccccc3C(=O)N2Cc2ccco2)cc1COc1ccc(F)cc1 (configuration not stated) | -10.3 | -12.7% | 25.1µM* | 0.8 | -1.1 | -30.9
CCc1ccc(N2C(=O)c3ccc4c5c(ccc(c35)C2=O)CC4)cc1 | 16.8 | -0.2% | 25.1µM* | -1.8 | 7.7 | -4.3
CCC1=Nc2cc(C(=O)NC3CCC(C)CC3)ccc2Sc2ccc(C)cc21 (configuration not stated) | . | . | 0.2% | . | . | .
S=C(NCCSCc1c(Cl)cccc1Cl)Nc1ccccc1 | -1.4 | 6.2% | -1.3% | ? | -14.2 | -13.6
CC(C)Cn1c(CN2CCN(C)C(CCO)C2)nc2ccccc21 (configuration not stated) | ? | 5.3% | 0.3% | -2.2 | 9.1 | 0.8
Cc1ccc(C)c(S(=O)(=O)c2nnn3c2nc(NCc2cccs2)c2sccc23)c1 | . | . | 28.2µM* | . | . | .
CCOc1ccc(CN2CCN(Cc3cccc4c3OCO4)CC2CCO)cc1 (configuration not stated) | 4.2 | -0.9% | . | 0.6 | -1.1 | -23.4
N=c1c(C(=O)NCc2ccco2)cc2c(=O)n3ccccc3nc2n1CCc1ccccc1 | 1.7 | 27.3% | 28.2µM* | -2.4 | -8.3 | -36.6
COc1ccc(C2C(C#N)=C(C)NC3=C2C(=O)CC(C)(C)C3)cc1 (configuration not stated) | 5.9 | -2.7% | 28.2µM* | -7.1 | -7.6 | -1.5
CCCCCC(=O)Nc1ccc(S(=O)(=O)Nc2nccnc2OC)cc1 | 0.3 | -5.2% | 25.1µM* | 0.1 | -5.4 | -5.0
COc1ccc2nc(SC(C(=O)c3ccccc3)c3ccccc3)nc(C)c2c1 (configuration not stated) | 21.5 | 6.8% | . | -1.2 | 2.2 | .
CCOC(=O)CCc1c(C)nc2cc(-c3ccc(Cl)cc3)[nH]n2c1=O | ? | 10.8% | ? | -7.2 | 4.8 | -1.8
Cc1cccc(N2CCN(C(=S)Nc3ccc4nc(N5CCOCC5)cc(C)c4c3)CC2C)c1 (configuration not stated) | ? | 1.1% | 3.3% | -17.9 | -14.9 | -75.7*
Cc1ccc(NC(=O)Cn2nc(-c3ccccc3)nc(Cc3ccccc3)c2=O)cc1 | . | . | -1.1% | . | . | .
Cc1cc(NC(=O)COC(=O)c2ccccc2OCCOc2ccccc2)ccc1Br | . | . | -2.0% | . | . | .
CC(C)c1nc2oc3c(=O)[nH]cnc3c2c2c1CCC2 | . | 4.0% | 12.6µM* | . | -5.5 | 4.7
CCC(C)c1ccccc1NC(=O)COC(=O)c1ccc2c(c1)S(=O)(=O)c1ccccc1C2=O (configuration not stated) | -8.4 | 4.0% | 22.4µM* | 2.7 | 0.1 | 5.0
CCOc1ccccc1NC(=O)C1CCN(S(=O)(=O)c2c(C)noc2/C=C/c2ccc(C)cc2)CC1 | . | . | 0.6% | . | . | .
Nc1c(C(=O)Nc2ccccc2)sc2nc(-c3ccco3)ccc12 | 4.4 | 3.8% | 15.8µM* | 1.5 | 7.6 | -2.2
Cc1ccc2c(c1Br)C(O)(CC(=O)c1ccc(F)cc1)C(=O)N2 (configuration not stated) | . | . | -3.6% | . | . | .
SMILES | TRPV1 PAM | p53 reactivation | ClpP mod | TRPV1 agonist | KCNH2 WT inh | KCNH2 3.1 block
COC(=O)c1cc2ccccc2oc1=O | -3.1 | 10.4% | 20µM* | 2.0 | 11.6 | 1.0
O=C([C@@H]1CC=C[C@@H]2CCN(C3CCCCC3)C(=O)[C@@H]21)N1CCOCC1 | . | . | 0.4% | . | . | .
COc1ccc(N2C(=O)c3ccccc3NC2c2ccc(OC)c(CSc3ccccn3)c2)cc1 (configuration not stated) | 14.1 | 8.5% | 25.1µM* | -0.1 | -0.6 | -7.0
Cc1ccc(S(=O)(=O)N2CC=C(c3ccc(F)cc3)CC2)cc1 | -1.0 | 3.0% | -1.2% | 2.4 | 5.7 | 24.4
C=CCN(C(=O)CSc1nc2ccsc2c(=O)n1Cc1ccccn1)c1ccccc1 | 7.5 | 3.6% | . | -3.9 | -9.1 | -90.8*
Cc1ccccc1N1CC(c2nc3ccccc3n2Cc2ccc(Br)cc2)CC1=O (configuration not stated) | . | . | -0.2% | . | . | .
O=C(C[n+]1ccncc1)c1cccc2ccccc12 | . | . | 0.9% | . | . | .
Cc1ccc(OCCN2CCN(c3nc(NCc4ccco4)c4ccccc4n3)CC2)cc1 | -7.5 | -0.6% | -2.0% | 5.3 | -131.3* | -104.0*
CC(=O)c1ccc(NC(=O)c2cc(C)nc3c2c(C)nn3-c2ccc(C)cc2)cc1 | . | . | 160.3% | . | . | .
CC(=O)c1ccc(S(=O)(=O)N2CCN(c3ccnc4cc(Cl)ccc34)CC2)cc1 | . | . | -0.4% | . | -122.6* | -97.5*
CC(=O)Nc1ccc2[nH]c(C)cc(=O)c2c1 | 4.1 | -3.1% | 31.6µM* | 2.2 | 8.1 | 12.6
COC(=O)[C@H](CC(C)C)NC(=O)N1CCCCC1 | -13.6 | -3.0% | . | -1.5 | -0.3 | -126.0*
COc1cccc(N2CCN(C(=O)c3ccc(CS(=O)c4cccc(Cl)c4)o3)CC2)c1 (configuration not stated) | . | . | -2.0% | . | . | .
CCN(CC(=O)Nc1ccccc1C(F)(F)F)C(=O)CCc1nc2sc3c(c2c(=O)[nH]1)CCCC3 | 7.9 | -0.2% | 15.8µM* | 0.0 | 1.2 | -5.4
Cn1c(C(=O)NCc2ccco2)cc2c(=O)[nH]c3ccccc3c21 | 17.1 | -6.8% | 28.2µM* | 1.0 | -2.2 | -2.2
Cc1ccc(CNC(=O)CC2(CC3=NS(=O)(=O)c4ccccc4N3)CCCC2)cc1 | -7.6 | -0.4% | -0.1% | ? | 7.6 | -84.8*
Cc1nn2c(=O)cc(COC(=O)c3ccccc3NC(=O)c3cccs3)nc2s1 | . | . | -12.3% | . | . | .
Cc1ccc(Nc2c(-c3ccco3)nc3ccccn23)cc1 | 15.8 | ? | 25.1µM* | -3.2 | -2.5 | 1.7
Cc1ccc(NC(=O)c2ccccc2NC(=O)Cc2ccccc2)cc1 | 1.1 | 11.5% | -0.1% | ? | -0.3 | 9.2
